Records with an inconclusive call do not appear. Values without a mark were called inactive. Calls of active or inactive are those of the source. The call rests on the fitted dose curve; in most records, active means well fitted cell-killing curve with a large enough effect; inconclusive means small, poorly fitted or top-dose-only effect; inactive means flat fitted curve, though single readings scatter.
On the % scale 0 is the no-effect control and ±100 the full control effect; potency means the concentration at half of the fitted maximal effect.

The test in a line: SDT Cancer Cell Toxicity qHTS against the NCATS CANVASS Library (AID 1347365). Further: nearly all actives have a fitted effect of over 60% in size. As to conditions: SDT dog glioma viability, ATP luminescence, 72 h; series mostly up to 46.1 µM; activity change, negative = cytotoxicity: at the top concentration. The source says:
Natural products and their derivatives continue to be wellsprings of nascent therapeutic potential. However, many laboratories have limited resources for biological evaluation, leaving their previously isolated or synthesized compounds largely or completely untested. To address this issue, the Canvass library of natural products was assembled (https://tripod.nih.gov/canvass), in collaboration with academic and industry researchers, for quantitative high-throughput screening (qHTS) across a diverse set of cell-based and biochemical assays. The pure (>85% purity by liquid chromatography/mass spectrometry [LC/MS]) Canvass library of 346 natural products were submitted by 45 academic laboratories and companies around the world. We collected pure natural products to circumvent deconvolution and structure elucidation due to time and resource limitations. The library was formatted into 1536-well plates and evaluated in 50 qHTS (in an 11-pnt concentration series) bioassays with broad scope of disease-relevant mechanisms. The resulting data set from 50 different assays was then systematically analyzed to identify overall trends and specific natural products with interesting biological activities. Reported herein are the results of each individual qHTS and their corresponding assay protocol. This assay uses ATP (luminescence) content to measure the cytotoxiciy of compounds on SDT dog glioma cancer cell line. National Center for Advancing Translational Sciences (NCATS), Rockville, MD National Institute of Health (NIH), Bethesda, Maryland
Cancer Cell Toxicity qHTS protocol: for cell lines G06, J3T, and SDT. 1. In a 1536 well, tissue culture treated white solid bottom plates (Corning 7494), 5 uL of SDT cell solution (final concentration of 500 cells / well) was dispensed using the Multidrop Combi dispenser (Thermo Fisher Scientific) into columns 2, 3, 5-48. 2. Control and Compounds were pin transferred (~23 nL volume) to the assay plates via Wako Pin-tool (Wako Automation, Richmond VA) equipped with a 1536 pin head. The compounds were transferred to columns 5-48 resulting in a final concentration ranging from 0.17 nM to 103 uM. Dose response titration of Bortezomib was pin transferred into column 2 (1mM; 1:2 dilution; 16 points) resulting to a final concentration range of 0.1 nM - 4.6 uM. 3. The assay plates were further incubated in the at 37C, 5% CO2, 95% Rh for 72 hr. 4. After incubation, 3 uL of CellTiterGlo reagent (Promega) was added to the assay plates (column 1-48, rows 1-32) and centrifuged for 15 sec at 1000 rpm to remove bubbles. 5. Luminescence signal was acquired via the ViewLux plate reader (PerkinElmer) using a clear emission filter, 2 sec exposure, and 1x binning settings.
In the case of `C[C@]12CCC3[C@@H](CC[C@@H]4C[C@@H](O)CC[C@]34CO)[C@@]1(O)CC[C@@H]2C1=CC(=O)OC1` (stereo partly specified), the Potency was 1480 nM (active).

Turning to `C/C(=C\[C@H](C)C(=O)C[C@H](O)CC1CC(=O)NC(=O)C1)[C@@H]1OC(=O)/C=C/CC/C=C/C=C/[C@@H]1C`, the Potency was 66.2 nM (active).

In the case of `CO[C@H]1C[C@H](O[C@H]2[C@@H](O)C[C@H](O[C@H]3CC[C@]4(C=O)[C@H]5CC[C@]6(C)C(C7=CC(=O)OC7)CC[C@]6(O)[C@@H]5CC[C@]4(O)C3)O[C@@H]2C)O[C@H](C)[C@H]1O[C@H]1C[C@@H](OC)[C@@H](O[C@@H]2O[C@H](CO)[C@@H](O)[C@H](O)[C@H]2O)[C@@H](C)O1` (stereo partly specified), the Potency was 148 nM (active).

`C=C[C@H]1CN2CCc3c([nH]c4cccc(OC)c34)[C@@H]2C[C@@H]1/C(=C\OC)C(=O)OC`: the Potency was 16600 nM (active).

Turning to `C/C=C1/CN2C3CC1C1=CCC(=O)N4c5ccccc5[C@@]3(C[C@@H]2C2=C[C@H]3C5CC6N(CC[C@@]67c6ccccc6N(C2=O)[C@@H]37)C/C5=C/C)[C@H]14` (stereo partly specified), the Potency is 20900 nM (active).

In the case of `CO[C@@H](/C=C/CC/C=C/C(=O)O)[C@@H](O)[C@H](C)/C=C(\C)[C@H](O)[C@H](C)C(=O)CCCC1CC(=O)NC(=O)C1`, the “activity change, negative = cytotoxicity” value was 1.06%.

On to `C[N+](C)(C)CCc1c[nH]c2ccccc12`, for which the outcome was inactive.

In the case of `COC1C(O)C(C)OC(OC2C(Oc3cccc4c(O)c5c(=O)oc6ccc(C)c7c(=O)oc(c34)c5c67)OC(C)C(O)C2O)C1O` (stereo unspecified), the Potency is 11800 nM (active).

`COC1=C(C2=C(OC)C(=O)c3cc4c(c(O)c3C2=O)C(=O)O[C@H](C)C4)C(=O)c2c(cc3c(c2O)C(=O)O[C@H](C)C3)C1=O`: the “activity change, negative = cytotoxicity” value was -14.7% [at 15.4 µM].

Consider `CC[C@@H]1CN2CCC3(Nc4cccc(OC)c4C3=O)[C@@H]2C[C@@H]1/C(=C\OC)C(=O)OC` (stereo partly specified), for which the “activity change, negative = cytotoxicity” value was -17.8%.

For `C=CC(C)(C)[C@@]12C[C@H]3C(=O)N/C(=C/c4cnc[nH]4)C(=O)N3[C@@H]1Nc1ccccc12`, the “activity change, negative = cytotoxicity” value was 3.62%.

On to `CCCC[C@@H](C)/C=C1/CN2CCC[C@H]2[C@@](C)(O)[C@@H]1O`, for which the “activity change, negative = cytotoxicity” value was -9.12%.

In the case of `CO[C@H]1[C@H](O[C@H]2CC[C@]3(C=O)[C@H]4CC[C@]5(C)[C@@H](C6=CC(=O)OC6)CC[C@]5(O)[C@@H]4CC[C@]3(O)C2)O[C@H](C)[C@H](O)[C@@H]1OC`, the Potency is 148 nM (active).

On to `O[C@H]1C=C[C@@]23CCN(Cc4cc5c(cc42)OCO5)[C@@H]3C1`, for which the “activity change, negative = cytotoxicity” value is 7.29%.

Take `C[C@]12CC(O)C3[C@@H](CCC4C[C@@H](O)CC[C@@]43CO)[C@@]1(O)CC[C@@H]2C1=CC(=O)OC1` (stereo partly specified): the Potency is 10500 nM (active).

On to `C[C@]12CC(O)C3[C@@H](CC[C@@H]4C[C@@H](O)CC[C@]34CO)[C@@]1(O)CC[C@@H]2C1=CC(=O)OC1` (stereo partly specified), for which the Potency is 2640 nM (active).

Take `C=C[C@]12C=CCN3CC[C@@]4(c5ccccc5NC(=O)[C@@H]4C1)[C@@H]32`: the “activity change, negative = cytotoxicity” value is -20.9%.

Regarding `CCCC[C@@H]1CC[C@H]2CCCC(CCCO)N12` (stereo partly specified), the “activity change, negative = cytotoxicity” value was 0.201%.

`C/C=C1/CN2CC[C@]34C(=C(C(=O)OC)[C@H]1C[C@H]23)Nc1ccccc14`: the Potency was 662 nM (active).

On to `CO[C@H]([C@@H](C)[C@H]1O[C@]1(C)C[C@H](C)/C=C/C=C(\C)[C@H]1O[C@@H](CC(=O)O)CC[C@@H]1C)[C@@H](C)O`, for which the Potency was 14.8 nM (active).

As for `C/C=C(\C)C(=O)O[C@@H]1[C@@H](O)[C@@H]2O[C@H]3[C@H](O[C@@H](CCCCC)CCCCCCC(=O)CCC(=O)OC[C@@H](O2)[C@H]1OC(=O)/C=C/c1ccccc1)O[C@H](C)[C@H](OC(C)=O)[C@@H]3O`, the Potency was 52.6 nM (active).

For the molecule `CCCCC1CC[C@H]2CCCC(CCC)N12` (stereo partly specified), the “activity change, negative = cytotoxicity” value is -19.9%.

As for `C=CC(C)(C)[C@@]12C[C@H]3C(=O)N/C(=C\c4cnc[nH]4)C(=O)N3[C@@H]1Nc1ccccc12`, the “activity change, negative = cytotoxicity” value was -8.25%.

On to `CC[C@@H]1CN2CCc3c([nH]c4cccc(OC)c34)[C@@H]2C[C@@H]1/C(=C\OC)C(=O)OC`, for which the Potency is 16600 nM (active).

For `CO[C@@]12c3c(C)cc(O)c4c(=O)occ(c34)C(=O)[C@@H]1[C@]13COC(=O)c4c(O)cc(C)c(c41)C(=O)[C@H]2[C@@H]3OC(C)=O`, the “activity change, negative = cytotoxicity” value is 13.8%.

Turning to `CCC(=O)N[C@@H](C[C@H](C)C(Cl)(Cl)Cl)C(=O)N1C(=O)C=C(OC)[C@@H]1C[C@H](C)C(Cl)Cl`, the molecule was classed as inactive.

Values taken from PubChem BioAssay (NCATS).
